Our source for the max response values is PubChem BioAssay AID2314 (National Center for Advancing Translational Sciences (NCATS), 2010).

Where “and” joins values, the source holds several entries; their conditions need not be identical. Equal values may be shown once. Screen size: about 300,000 compounds; about 37,000 (12%) were called active. The entries come from a sample that favours actives as a whole. A number with no mark means an inactive call. Cut-off read from the data, not from the text of the source: active = max response mostly above about 13% (no sharp cut-off); inactive = mostly below about 14%.

This experiment in a line: Cycloheximide Counterscreen for Small Molecule Inhibitors of Shiga Toxin. Note: read at 38.3 µM for the half of the compounds with a filed dose; 0% is about no effect. The settings on record: cell reporter, cycloheximide protein synthesis inhibition counterscreen; active compounds read high. In general terms: The purpose of a counterscreen is to sort out artefacts and off-target activity.
Take `Cc1cc(NC(=O)c2cccc(N3C(=O)CCC3=O)c2)no1`: the max response was -2.26%. The result for `CC/C(=N\NC(=O)c1c(C)nc2ccccn12)c1ccc(Cl)cc1` reads 6.12%; that for `N#CCC(=O)NC1CCC(CC2CCC(NC(=O)CC#N)CC2)CC1` (stereo not drawn), -6.39%; that for `CCOc1cccc(/C(O)=C2/C(=O)C(=O)N(CCOC)C2c2ccncc2)c1` (stereo not drawn), 3.2%. The same measure for `COc1cccc(CNC(=O)c2nnn(CC(=O)Nc3cc(C)ccc3C)c2N)c1`: 7.9%.

Regarding `C[C@H]1[C@H]2c3nc4ccccc4n3C[C@H]1ON2C1CCCCC1`, the max response is 2.13%.

For `CN(c1ccccc1)S(=O)(=O)c1ccc(C(=O)NCCc2ccccc2)cc1`, the max response was 11.2%. The result for `Cn1c(=O)n(C)c2cc(S(=O)(=O)Nc3ccc(F)cc3)ccc21` reads 1.27%; that for `O=C(NCc1cc(C(F)(F)F)cc(C(F)(F)F)c1)C1CC(c2cccc(F)c2)=NO1` (stereo not drawn), -1.65%; that for `O=C(Nc1ccccc1)c1cc2ccccc2[nH]1`, 42.1% (active). The same measure for `O=C(Nc1sc2c(c1-c1nc3ccccc3[nH]1)CCCC2)C1CC1`: 16.7%.

With `CC(=O)NC(=S)NNC(=O)c1ccc(Br)cc1`, the max response was 12.5%. The result for `O=C1c2ccccc2C(=O)C1c1ccccc1F` reads -5.87%. The result for `O=C(CCl)N(Cc1cccc([N+](=O)[O-])c1)c1cccc(Cl)c1` reads -0.93%; that for `FC(F)(F)Oc1ccc(-c2cn3cccnc3n2)cc1`, 50.9% (active); that for `COc1ccc(CNC(=O)[C@H](Cc2c[nH]c3ccccc23)NC(C)=O)cc1OC`, -3.86%. The result for `COc1ccc(NC(=O)Cn2ncn3c(cc4ccccc43)c2=O)c(OC)c1OC` reads 12.5%; that for `C[n+]1cc(-c2ccccc2)oc1-c1ccccc1`, 52.4% (active).

On to `O=C(O)CCCn1c(=O)c2cccn2c2ccc(F)cc21`, for which the max response is -0.924%. Regarding `Cc1ccc(C(CNC(=O)Nc2ccccc2)N2CCN(C)CC2)cc1` (stereo not drawn), the max response is -1.45%. The result for `Cc1ccc(NC(=O)O/N=C/c2cccc([N+](=O)[O-])c2)cc1` reads 40.6% (active); that for `O=C(CCCCCNC(=O)c1ccccc1)N/N=C/c1ccccc1`, 13.5%; that for `COC(=O)c1cn(C(=O)c2ccc(Cl)cc2)c2ccccc12`, 10.5%.

Take `Fc1ccc(/C=N/n2c(COc3ccccc3)n[nH]c2=S)cc1`: the max response is -4.69%. The same measure for `CC(C)CN(C(=O)c1cccc(S(=O)(=O)N2CCCCC2)c1)C1CCS(=O)(=O)C1` (stereo not drawn): -3.21%. The same measure for `COc1ccc(S(=O)(=O)N(C)CC(=O)NCCCN2CCOCC2)cc1Cl`: -1.58%; for `COc1ccc(N2CCN(C(=O)c3cccs3)CC2)cc1`: 20.7% (active). Take `COC(=O)c1ccc(C2C3=C(Nc4nnnn42)c2ccccc2OC3)cc1` (stereo not drawn): the max response is 17.4% (active). With `CCOc1ccccc1NS(=O)(=O)c1c[nH]c(C(=O)OC)c1`, the max response is -0.295%.

In the case of `O=[N+]([O-])c1cnc2ccc3ccccc3c2c1`, the max response was 8.23%. For `Cc1cnc(CN(C)C(=O)C2CCC(=O)N(CCc3cccc(F)c3)C2)[nH]1` (stereo not drawn), the max response was -1.18%.

With `C[C@H]1CCC(=O)N([C@H](CSc2ccccc2)Cc2ccccc2)CC1`, the max response is 6.38%. The result for `Cc1ccc(S(=O)(=O)N2CCN(C(=O)N3CCOCC3)CC2)c(C)c1` reads -0.587%; that for `CCCCCCn1cc(C(=O)O)c(=O)c2cc(F)c(N3CCCCC3)cc21`, -0.584%. The same measure for `C=CCSc1nnc(N2C(=O)C(O)=C(C(=O)c3ccco3)C2c2ccc(F)cc2)s1` (stereo not drawn): 1.8%; for `CCN(CC)c1ccc(C(=O)NNC(=O)CCc2nc3ccccc3c(=O)[nH]2)cc1`: 8.34%. The same measure for `Cc1cc(NC(=O)c2ccccc2C)no1`: 32.6% (active); for `CC(=O)NCC(=O)N(C)C(C(=O)Nc1ccc2c(c1)OCCO2)c1ccccc1` (stereo not drawn): -1.79%; for `COc1ccc(CN2CCC(=O)c3ccccc3S2(=O)=O)cc1`: -4.16%. `Cc1c(C)c2ccc(OCC(=O)N3CCC(C(=O)O)CC3)c(C)c2oc1=O`: the max response was -2.07%. The result for `CN(c1ccccc1)c1ccc([N+](=O)[O-])c2nonc12` reads 12% (active); that for `CN1CCN(/N=C/c2c[nH]c3ccccc23)CC1`, 0.776%; that for `CCC(C)(C)c1ccc(Oc2ccc(NC(=O)COC(=O)C3=COCCO3)cc2)cc1`, 5.65%.

For the compound `Cc1ccc(OCc2n[nH]c(=S)n2-c2ccc(C)cc2)cc1`, the max response was -1.5%. The result for `C/C(CC1CC(C)(C)OC1=O)=N/Nc1nc(-c2ccccc2)cs1` (stereo not drawn) reads 24.7% (active). The same measure for `c1ccc(-c2cc3c(NCC4COc5ccccc5O4)ncnc3s2)cc1` (stereo not drawn): 9.76%; for `CC(=O)N/N=C/c1cc2c(cc1[N+](=O)[O-])OCO2`: -3%; for `O=C1C=C(c2ccc(Cl)cc2)C(=O)N1Nc1ccccc1`: -6.32%.

`Cc1no[n+]([O-])c1COc1ccccc1/C=C1\NC(=S)NC1=O`: the max response is 5.18%.

In the case of `Cc1ccc(OCC(=O)Nc2ccc(N3CCN(C(=O)c4ccco4)CC3)cc2)c(C)c1`, the max response is -1.02%. In the case of `N#Cc1ccc(-c2nc3cc(C#N)c(C#N)cc3nc2-c2ccccc2)cc1C#N`, the max response was 18.4%. Regarding `CC(C)C(C)NC(=O)COc1ncnc2ccccc12` (stereo not drawn), the max response was -3.43%.

For `O=C(NCCC1=CCCCC1)C1CCN(Cc2cnn(-c3ccccc3)c2-n2cccc2)CC1`, the max response is 18.2%.

For the compound `CONc1nc2nonc2nc1NOC`, the max response was -2.64%.

As for `COc1ccc(Cc2cc(-c3ccc(F)cc3)n[nH]c2=O)cc1`, the max response was 16.2% (active). The result for `Cc1ccc(CNC(=O)C2(C(F)(F)F)C/C(=C\CCO)CCCO2)o1` (stereo not drawn) reads 7.26%. Regarding `O=C(Nc1nnc(S(=O)(=O)N2CCCCCC2)s1)c1cccc(Br)c1`, the max response was -2.43%. Turning to `COc1ccc2cc(C(=O)C3CCCN(C(=O)c4sc(C)nc4C)C3)ccc2c1` (stereo not drawn), the max response is 15.7%. The result for `COc1ccc(C2Nc3ccccc3C(=O)N2Cc2ccccc2)cc1Cn1nnc2ccccc21` (stereo not drawn) reads -1.8%; that for `COc1cccc(-n2cc(C(=O)O)c3ccccc3c2=O)c1`, -2.23%; that for `O=C(c1cccc(-n2cccc2)c1)N1CCN(S(=O)(=O)c2ccc(F)cc2)CC1`, 5.03%. The same measure for `Nc1ccc(SCCN2C(=O)c3ccccc3C2=O)cc1`: 30.6% (active); for `COc1ccccc1C(=O)NNC(=O)CCN1C(=O)/C(=C\c2ccccc2)SC1=S`: -3.61%; for `c1cncc(-c2nnc3n2C2(CCCCC2)Cc2ccccc2-3)c1`: -1.12%. The same measure for `CC1CCN(CC(=O)Nc2nccs2)CC1`: -2.21%.

Consider `CCCSc1nc2sc3c(c2c(=O)n1-c1ccc(OC)cc1)CCN(C)C3`, for which the max response is 0.929%. Take `COc1ccc(-c2nnc(SCc3cccnc3)o2)cc1`: the max response is 30.9% (active). The same measure for `O=C(Nc1ccc(Oc2ccccc2)cc1)c1ccco1`: 37.5% (active); for `COCCCNC(=S)N(CCN(C)C)Cc1cc2cc3c(cc2[nH]c1=O)OCCO3`: 6.79%.

In the case of `COc1ccc2oc(=O)cc(-c3cc4ccccc4o3)c2c1`, the max response was 4.74%. Turning to `O=C(CSc1n[nH]c(=O)n1-c1ccccc1)Nc1ccccc1C(F)(F)F`, the max response is -2.47%. For `CC(Cc1cccs1)NC(=O)c1cccc(Cl)c1` (stereo not drawn), the max response was 54.9% (active). In the case of `c1csc(-c2nnc(COc3ccc4c(c3)OCO4)o2)c1`, the max response is 43% (active). The same measure for `O=C(NCc1cccnc1)c1nc(-c2cccs2)no1`: 13.1%. The same measure for `Cc1cccc(-c2nc(Nc3ccc(O)cc3)c3ccccc3n2)c1`: -0.236%; for `CN(C)c1nc(Nc2ccc(Cl)c(Cl)c2)nc(N(C)C)n1`: 1.57%.

On to `O=C(CSc1ccc(-c2ccco2)nn1)Nc1cccc(F)c1`, for which the max response is 26% (active). The same measure for `O=C(NC(=O)c1ccccc1)NC(=O)c1ccccc1`: 8.89%; for `Cc1cc(=O)oc2c(C)c(OC(C)C(=O)NC3CCN(Cc4ccccc4)CC3)ccc12` (stereo not drawn): -2.67%; for `COc1ccc(OCC(=O)N2CCN(C(=O)c3cccs3)CC2)cc1`: -2.3%. Turning to `Clc1c(OCCCn2ccnc2)ccc2ccccc12`, the max response is 20.6% (active). `CCN(CC(=O)Nc1ccccc1OC)C(=O)Cn1cnc2ccccc2c1=O`: the max response is 1.69%.

With `O=C(c1ccco1)N1CCN(C(=O)C2CC(c3ccc(F)cc3)=NO2)CC1` (stereo not drawn), the max response was -6.02%. As for `CC1Cc2cc(/C(O)=C3\C(=O)C(=O)N(Cc4cccnc4)C3c3ccccc3F)ccc2O1` (stereo not drawn), the max response was -1.92%. The result for `COc1ccccc1N(C)C(=O)c1cc(S(=O)(=O)N2CCc3ccccc32)cn1C` reads 0.704%; that for `COC(=O)c1ccc([C@@H](O)[C@H](C)C(=O)CC(=O)OC(C)(C)C)cc1`, 16.5% and 4.37%. Regarding `COc1ccc(C(=O)Nc2nc(-c3ccc(S(=O)(=O)N4CCOCC4)cc3)cs2)cc1`, the max response was 0.36%. The result for `Cc1ccccc1-n1cc(CNC(=O)CC2C(=O)NCCN2C/C=C/c2ccccc2)cn1` (stereo not drawn) reads 0.457%; that for `CC(=O)c1ccc(NC(=S)NC(=O)CC(C)C)cc1`, 9.98%; that for `CCOC(=O)N1CCN(C(=O)C(C)NC(=O)c2ccco2)CC1` (stereo not drawn), 1.53%. The same measure for `COc1ccc(C(=O)NC2=NCCS2)c(OC)c1`: 32.6% (active).

On to `COc1ccc(CCNC(=O)c2c(C)nn(-c3ccccc3)c2Cl)cc1`, for which the max response was -2.65%. The result for `CC(C)OC(=O)CN1C(=O)c2ccccc2C1=O` reads 0.757%.
